Results taken from PubChem BioAssay (Tox21).
Results filed as inconclusive are left out. Activity calls are given as the source filed them. Unless noted, the call rests on the fitted dose curve; in most records, active means well fitted curve in the direction sought with a large enough effect in the repeat runs; inconclusive means weak or mixed curves; inactive means no such curve, though single readings can be large; an effect the other way counts as inactive or inconclusive.

How the values were obtained:
[1] = A CellTox Green Cytotoxicity Assay to monitor cytotoxicity in HEK293 cells - 16 hour (AID 1224888); further: nearly all actives have a fitted effect of over 35% in size
Outline: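 Real-time, in one plate: 600 HEK293 cells/well with dead-cell DNA dye, pinned compound after 5 h, 37 C incubation over 40 h; viable cells give no appreciable fluorescence.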

[2] = qHTS RealTime-Glo MT Cell Viability Assay in HepG2 cells - 0 hour (AID 1224889); further: nearly all actives have a fitted effect of over 50% in size; further: potency means the concentration at half of the fitted maximal effect
Outline: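 HepG2 cells were seeded at 600 cells/well together with NanoLuc luciferase and a cell-permeant prosubstrate, preincubated 5 h at 37 C/5% CO2, then pin-dosed with compounds in DMSO. Nonlytic luminescence from viable cells was read at each time point.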

[3] = A CellTox Green Cytotoxicity Assay to monitor cytotoxicity in HepG2 cells - 8 hour (AID 1224890); further: nearly all actives have a fitted effect of over 45% in size
Outline: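 Cytotoxicity was tracked as dead-cell DNA fluorescence in HepG2 cells treated with test compounds at 37 C; each time-point value comes from one kinetic series spanning 0, 8, 16, 24, 32 and 40 h.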

[4] = qHTS assay to identify small molecule antagonists of the estrogen receptor alpha (ER-alpha) signaling pathway using the BG1 cell line in the presence of 0.1 nM 17-beta-estradiol - cell viability counter screen (AID 1259241); further: nearly all actives have a fitted effect of over 40% in size
Outline: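 Following 5 days in phenol red-free medium with charcoal-stripped serum, VM7Luc4E2 cells received test compounds alongside 0.1 nM 17beta-estradiol (final) at 37C for 22 hr. Live cells were then quantified via protease-substrate fluorescence.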

[5] = qHTS assay to identify small molecule antagonists of the androgen receptor (AR) signaling pathway using the MDA cell line in the presence of 0.5 nM R1881 - cell viability counter screen (AID 1259242); further: nearly all actives have a fitted effect of over 45% in size
Outline: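 Cells seeded at 3,000/well and allowed 5 hr at 37C, 0% CO2 before compound transfer and R1881 (0.5 nM final) addition; 16 hr later, live-cell protease fluorescence indicated cytotoxicity.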

[6] = molecular target: Androgen receptor (Homo sapiens) (UniProt P10275); assay: qHTS assay to identify small molecule antagonists of the androgen receptor (AR) signaling pathway using the MDA cell line in the presence of 0.5 nM R1881 (AID 1259243); further: nearly all actives have a fitted effect of over 50% in size; further: potency means the concentration at half of the fitted maximal effect
Sequence of Androgen receptor (Homo sapiens) (P10275 whole entry, looked up): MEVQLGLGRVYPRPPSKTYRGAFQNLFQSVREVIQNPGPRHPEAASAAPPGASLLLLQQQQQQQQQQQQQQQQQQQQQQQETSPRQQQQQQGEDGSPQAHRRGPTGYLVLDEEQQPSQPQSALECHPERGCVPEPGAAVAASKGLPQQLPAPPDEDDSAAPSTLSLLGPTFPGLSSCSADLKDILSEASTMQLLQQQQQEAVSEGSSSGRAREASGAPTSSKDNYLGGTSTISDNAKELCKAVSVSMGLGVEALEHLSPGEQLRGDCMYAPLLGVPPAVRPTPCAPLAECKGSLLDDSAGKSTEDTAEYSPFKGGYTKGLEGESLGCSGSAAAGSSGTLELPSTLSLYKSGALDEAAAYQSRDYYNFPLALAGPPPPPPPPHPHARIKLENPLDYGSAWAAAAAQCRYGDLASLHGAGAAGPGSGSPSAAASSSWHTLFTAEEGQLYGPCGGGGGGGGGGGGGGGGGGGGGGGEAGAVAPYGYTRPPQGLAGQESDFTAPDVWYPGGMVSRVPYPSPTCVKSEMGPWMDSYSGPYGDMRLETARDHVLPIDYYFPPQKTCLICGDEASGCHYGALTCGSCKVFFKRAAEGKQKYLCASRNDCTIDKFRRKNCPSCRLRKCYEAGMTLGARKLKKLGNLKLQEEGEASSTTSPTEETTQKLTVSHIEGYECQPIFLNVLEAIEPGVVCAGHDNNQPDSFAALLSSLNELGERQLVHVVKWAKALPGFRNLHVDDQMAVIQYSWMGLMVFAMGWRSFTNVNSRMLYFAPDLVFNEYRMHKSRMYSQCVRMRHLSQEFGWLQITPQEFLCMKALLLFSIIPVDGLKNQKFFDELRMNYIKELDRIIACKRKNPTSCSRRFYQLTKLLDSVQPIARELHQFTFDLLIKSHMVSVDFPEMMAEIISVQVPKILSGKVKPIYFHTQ
Outline: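 Luminescence from an AR/GR-responsive MMTV-luciferase construct in MDA-kb2 breast carcinoma cells, read 30 min after ONE-Glo, following 16 hr co-treatment with compounds and 0.5 nM R1881.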

[7] = qHTS assay to identify small molecule HDAC inhibitors (AID 1259364); further: potency means the concentration at half of the fitted maximal effect;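 further: wild-type HCT-116 cells with endogenous class I/II HDAC activity; nearly all actives have a fitted effect of over 45% in size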; on activity change, negative = inhibition: top concentration of the series differs between compounds
Outline: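 HCT-116 wt cells, 1,500/well, overnight attach. Compounds (DMSO) 2 h, 37 °C. HDAC-Glo I/II, 30 min RT. Luminescence.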

[8] = qHTS assay to identify small molecule HDAC inhibitors - cell viability counter screen (AID 1259365); further: series mostly up to about 92 µM; nearly all actives have a fitted effect of over 50% in size
Outline: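 HCT-116 wild-type, overnight attachment; 2hr drug exposure, 37C; CellTiter-Glo luminescent ATP readout after 30min RT.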

[9] = molecular target: Estrogen receptor (Homo sapiens) (UniProt P03372); assay: qHTS assay to identify small molecule antagonists of the estrogen receptor alpha (ER-alpha) signaling pathway using the BG1 cell line in the presence of 0.1 nM 17-beta-estradiol (AID 1259244); further: nearly all actives have a fitted effect of over 50% in size
Sequence of Estrogen receptor (Homo sapiens) (P03372 whole entry, looked up): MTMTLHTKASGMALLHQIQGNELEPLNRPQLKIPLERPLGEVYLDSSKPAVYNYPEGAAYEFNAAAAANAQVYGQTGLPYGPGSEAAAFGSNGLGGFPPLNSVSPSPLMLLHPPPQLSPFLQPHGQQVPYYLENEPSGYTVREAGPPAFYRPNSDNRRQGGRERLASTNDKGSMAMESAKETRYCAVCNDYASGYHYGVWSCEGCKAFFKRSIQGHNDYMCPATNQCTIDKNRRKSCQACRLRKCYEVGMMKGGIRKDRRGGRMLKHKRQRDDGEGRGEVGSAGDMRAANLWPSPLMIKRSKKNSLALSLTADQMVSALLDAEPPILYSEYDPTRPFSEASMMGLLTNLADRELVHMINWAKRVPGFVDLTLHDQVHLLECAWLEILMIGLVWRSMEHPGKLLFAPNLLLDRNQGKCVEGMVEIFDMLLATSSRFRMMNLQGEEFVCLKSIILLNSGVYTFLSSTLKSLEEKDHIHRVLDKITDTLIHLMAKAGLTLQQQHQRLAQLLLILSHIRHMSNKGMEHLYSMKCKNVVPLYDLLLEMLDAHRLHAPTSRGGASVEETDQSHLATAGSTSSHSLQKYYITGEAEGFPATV
Outline: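 Luciferase signal from VM7Luc4E2 ERE-reporter cells, co-dosed with test compound and 0.1 nM final 17beta-estradiol for 22 h, read with ONE-Glo.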

[10] = qHTS assay to identify small molecule phospholipidosis (PLD) inducers (AID 1259344; active means well fitted curve in the direction sought with a large enough effect; an effect the other way counts as inactive or inconclusive)
Outline: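 Accumulated phospholipid, stained red by LipidTOX during 24 h compound treatment of HepG2 cells at 37 C, is quantified from images as pit number and intensity, normalised per cell using Hoechst-stained nuclei.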
On the % scale 0 is the no-effect control and ±100 the full control effect.

O=C[C@@H](O)[C@H](O)[C@H](O)CO
inactive: Potency [1] | Potency [2] | Potency [3] | outcome [4] | outcome [5] | Potency [6] | Potency [7] | outcome [8]

CC(=O)c1ccc(O)c(C(N)=O)c1
inactive: Potency [1] | Potency [2] | Potency [3] | outcome [4] | outcome [5] | Potency [6] | outcome [8]

CC(=O)SCC(CC(=O)c1ccc(C)cc1)C(=O)O (configuration not stated)
inactive: Potency [1] | Potency [2] | Potency [3] | outcome [4] | outcome [5] | outcome [9] | Potency [10] | Potency [7]

COC(=O)c1ccc(NC(C)=O)cc1OC
inactive: Potency [1] | Potency [2] | Potency [3] | outcome [4] | outcome [5] | Potency [6] | outcome [9] | Potency [7]

COC(=O)c1ccc(C(=O)O)cc1
inactive: Potency [1] | Potency [2] | Potency [3] | outcome [4] | outcome [5] | outcome [9]

CCN1CCN(C(=O)N[C@@H](C(=O)N[C@@H]2C(=O)N3[C@@H]2SC(C)(C)[C@H]3C(=O)O)c2ccccc2)C(=O)C1=O
inactive: Potency [1] | Potency [2] | Potency [3] | outcome [4] | outcome [5] | outcome [9] | Potency [10] | Potency [7] | outcome [8]

O=C1c2ccccc2C(=O)N1CO
inactive: Potency [1] | Potency [2] | Potency [3] | outcome [4] | outcome [5] | Potency [6] | outcome [9] | Potency [7]

CC(O)C(CO)C(C)O (configuration not stated)
inactive: Potency [1] | Potency [2] | Potency [3] | outcome [4] | outcome [5] | Potency [6] | outcome [9] | Potency [7] | outcome [8]

CC(C)OC(=O)C(C(=O)OC(C)C)=C1SC=CS1
inactive: Potency [1] | Potency [2] | Potency [3] | outcome [4] | outcome [5] | Potency [6] | Potency [10] | outcome [8]

O=C1CCCc2c(O)cccc21
inactive: Potency [1] | Potency [2] | Potency [3] | outcome [4] | outcome [5] | Potency [6] | outcome [9] | Potency [7] | outcome [8]

C/C(=N\O)c1ccc(OCC(=O)N2CCCCC2)cc1
inactive: Potency [1] | Potency [2] | Potency [3] | outcome [4] | outcome [5] | Potency [6] | outcome [9] | Potency [10] | outcome [8]
active: Potency [7] 8.41 µM

N#Cc1ccccc1C#N
inactive: Potency [1] | Potency [2] | Potency [3] | outcome [4] | outcome [5] | Potency [6] | outcome [9] | outcome [8]

CSC(=O)c1cccc2nnsc12
active: Potency [6] 15.4 µM
inactive: Potency [1] | Potency [2] | Potency [3] | outcome [4] | outcome [5] | outcome [9] | Potency [7] | outcome [8]

Cc1ccccc1C#N
inactive: Potency [1] | Potency [2] | Potency [3] | outcome [4] | outcome [5] | outcome [9]

CN1C(CCl)Nc2cc(Cl)c(S(N)(=O)=O)cc2S1(=O)=O (configuration not stated)
inactive: Potency [1] | Potency [2] | Potency [3] | outcome [4] | outcome [5] | outcome [9] | Potency [10] | outcome [8]

CCCc1ccc(O)c(OC)c1
inactive: Potency [1] | Potency [2] | Potency [3] | outcome [4] | outcome [5] | outcome [9] | Potency [7] | outcome [8]

CCO[Si](CC(C)C)(OCC)OCC
inactive: Potency [1] | Potency [2] | Potency [3] | outcome [4] | outcome [5] | outcome [9] | Potency [7] | outcome [8]

CC(=O)Oc1ccc(C(C)=O)cc1
inactive: Potency [1] | Potency [2] | Potency [3] | outcome [4] | outcome [5] | outcome [9] | Potency [7] | outcome [8]

CC(O)CCCCn1c(=O)c2c(ncn2C)n(C)c1=O (configuration not stated)
inactive: Potency [1] | Potency [2] | Potency [3] | outcome [4] | outcome [5] | outcome [9] | Potency [10] | Potency [7] | outcome [8]

CN(C)CCC[C@@]1(c2ccc(F)cc2)OCc2cc(C#N)ccc21
inactive: Potency [1] | Potency [2] | Potency [3] | outcome [4] | outcome [5] | outcome [9] | Potency [10] | Potency [7] | outcome [8]

NS(=O)(=O)c1cc2c(cc1C(F)(F)F)NCNS2(=O)=O
inactive: Potency [1] | Potency [2] | Potency [3] | outcome [4] | outcome [5] | outcome [9] | Potency [10] | outcome [8]

O=P(O)(O)C(O)(Cc1cccnc1)P(=O)(O)O
inactive: Potency [1] | Potency [2] | Potency [3] | outcome [4] | outcome [5] | outcome [9] | Potency [10] | Potency [7] | outcome [8]

O=C(O)/C=C(\CC(=O)O)C(=O)O
inactive: Potency [1] | Potency [2] | Potency [3] | outcome [4] | outcome [5] | outcome [9] | Potency [10] | Potency [7] | outcome [8]

C[C@]12C=CC(=O)C=C1[C@@H](F)C[C@@H]1[C@@H]2[C@@H](O)C[C@@]2(C)[C@H]1CC[C@]2(O)C(=O)CO
active: Potency [2] 10.7 µM
inactive: Potency [1] | Potency [3] | outcome [4] | outcome [5] | outcome [9] | Potency [10] | Potency [7] | outcome [8]

C[C@@H]1CC[C@@]2(OC1)O[C@H]1C[C@H]3[C@@H]4CC[C@H]5C[C@@H](O)CC[C@]5(C)[C@H]4CC(=O)[C@]3(C)[C@H]1[C@@H]2C
inactive: activity change [1] -0.0716% [at 6.97 µM, stronger effect = higher value] | activity change, negative = cytotoxicity [2] 5.89% [at 6.97 µM] | cytotoxicity increase [3] -0.434% [at 6.97 µM] | activity change, negative = cytotoxicity [4] -0.428% [at 8.39 µM] | viability change, negative = cytotoxic [5] 4.91% [at 8.39 µM] | activity change, negative = inhibition [9] 0.329% [at 8.39 µM] | Potency [10] | activity change, negative = inhibition [7] 8.02% [at 8.39 µM] | activity change, negative = cytotoxicity [8] 4.19% [at 8.39 µM]
